Reference: the supplement of paper PMC11732987, “Enantioselective OTUD7B fragment discovery through chemoproteomics screening and high-throughput optimisation” (Communications Chemistry, 2025)

What was measured:
Experiment in all cases: log2 ratio of Biotin-Ahx-Ub-VS probe labelling (fragment/DMSO); higher = less target engagement (more negative = stronger competition), active = hit call of the paper (q ≤ 0.05, log2 ratio ≤ -1)
Conditions in all cases: compound concentration: 200 uM; treatment time: 3 h
OTUD6B = target: T1, OTUD6B (UniProt Q8N6M0)
T1 sequence (whole entry): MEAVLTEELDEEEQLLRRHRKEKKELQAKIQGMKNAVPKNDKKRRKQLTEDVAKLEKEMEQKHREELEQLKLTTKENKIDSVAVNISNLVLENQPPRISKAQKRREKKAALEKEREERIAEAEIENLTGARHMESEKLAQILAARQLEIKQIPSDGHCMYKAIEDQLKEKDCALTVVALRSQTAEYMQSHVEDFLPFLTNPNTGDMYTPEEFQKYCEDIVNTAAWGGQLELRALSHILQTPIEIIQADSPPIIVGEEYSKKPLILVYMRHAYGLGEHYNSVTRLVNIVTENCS
Outline: (§1)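 HEK293T lysate (495 µg per sample, in Tris/CHAPS/IGEPAL buffer with protease inhibitors) was exposed in triplicate for 3 h to fragment at 200 µM or to vehicle, then to Biotin-Ahx-Ub-VS at 0.5 µM final for 1 h. Labelled DUBs were enriched on NeutrAvidin, digested with LysC and trypsin, and analysed by diaPASEF LC-MS/MS. Spectronaut label-free quantities were normalised to the global median, and values are average log2 ratios of fragment over vehicle from an unpaired t-test. Only proteins with ≥2 unique peptides were used.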

OTUD7B = target: T2, OTUD7B (UniProt Q6GQQ9)
T2 sequence (whole entry): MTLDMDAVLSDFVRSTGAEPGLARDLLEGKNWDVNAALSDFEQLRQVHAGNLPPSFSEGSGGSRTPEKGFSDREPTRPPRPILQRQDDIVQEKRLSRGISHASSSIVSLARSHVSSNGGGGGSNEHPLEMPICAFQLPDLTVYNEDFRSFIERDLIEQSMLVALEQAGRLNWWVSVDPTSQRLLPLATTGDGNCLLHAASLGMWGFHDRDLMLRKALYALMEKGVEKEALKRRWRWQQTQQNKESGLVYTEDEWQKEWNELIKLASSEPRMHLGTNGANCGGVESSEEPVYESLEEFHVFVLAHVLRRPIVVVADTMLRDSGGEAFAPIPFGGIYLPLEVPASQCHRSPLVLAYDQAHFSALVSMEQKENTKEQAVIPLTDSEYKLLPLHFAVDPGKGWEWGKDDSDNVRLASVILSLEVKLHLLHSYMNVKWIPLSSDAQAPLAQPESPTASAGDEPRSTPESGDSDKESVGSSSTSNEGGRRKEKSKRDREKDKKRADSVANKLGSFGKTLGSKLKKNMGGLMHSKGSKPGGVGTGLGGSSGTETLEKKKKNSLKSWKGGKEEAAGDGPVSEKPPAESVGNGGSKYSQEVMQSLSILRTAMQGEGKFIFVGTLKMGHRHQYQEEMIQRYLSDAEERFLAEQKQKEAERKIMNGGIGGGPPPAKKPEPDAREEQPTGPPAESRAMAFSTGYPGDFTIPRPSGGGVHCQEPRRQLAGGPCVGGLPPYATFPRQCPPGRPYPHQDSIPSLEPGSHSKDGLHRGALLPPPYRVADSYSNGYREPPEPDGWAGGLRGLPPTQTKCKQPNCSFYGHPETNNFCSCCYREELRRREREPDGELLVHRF
Outline: as §1

PRPF8 = PRPF8 (UniProt Q6P2Q9)
Outline: as §1

PSMD7 = target: T3, PSMD7 (UniProt P51665)
T3 sequence (whole entry): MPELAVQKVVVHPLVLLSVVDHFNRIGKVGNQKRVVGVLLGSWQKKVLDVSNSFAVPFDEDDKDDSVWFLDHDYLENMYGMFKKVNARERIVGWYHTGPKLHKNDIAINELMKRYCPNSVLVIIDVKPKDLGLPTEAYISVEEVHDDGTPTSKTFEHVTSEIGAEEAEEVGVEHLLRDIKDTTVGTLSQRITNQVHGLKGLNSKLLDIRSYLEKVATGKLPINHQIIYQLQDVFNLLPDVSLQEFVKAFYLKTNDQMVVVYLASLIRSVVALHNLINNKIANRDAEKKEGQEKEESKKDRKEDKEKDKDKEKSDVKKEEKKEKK
Outline: as §1

UCHL1 = UCHL1 (UniProt P09936)
Chain of UCHL1 (P09936 whole entry, looked up): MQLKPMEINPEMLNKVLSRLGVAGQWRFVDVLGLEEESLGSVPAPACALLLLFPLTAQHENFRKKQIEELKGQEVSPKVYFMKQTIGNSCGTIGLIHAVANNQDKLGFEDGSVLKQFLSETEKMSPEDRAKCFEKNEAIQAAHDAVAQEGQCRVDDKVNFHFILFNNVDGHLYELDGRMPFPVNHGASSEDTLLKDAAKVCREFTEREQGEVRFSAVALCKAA
Outline: as §1

UCHL3 = target: T4, UCHL3 (UniProt P15374)
T4 sequence (whole entry): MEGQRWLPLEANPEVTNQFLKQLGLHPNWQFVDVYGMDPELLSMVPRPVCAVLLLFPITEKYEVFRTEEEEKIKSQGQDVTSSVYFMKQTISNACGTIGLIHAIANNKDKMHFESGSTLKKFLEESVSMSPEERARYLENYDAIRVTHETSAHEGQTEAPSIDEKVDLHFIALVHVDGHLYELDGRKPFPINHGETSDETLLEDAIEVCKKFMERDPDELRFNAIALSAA
Outline: as §1

UCHL5 = target: T5, UCHL5 (UniProt Q9Y5K5)
T5 sequence (whole entry): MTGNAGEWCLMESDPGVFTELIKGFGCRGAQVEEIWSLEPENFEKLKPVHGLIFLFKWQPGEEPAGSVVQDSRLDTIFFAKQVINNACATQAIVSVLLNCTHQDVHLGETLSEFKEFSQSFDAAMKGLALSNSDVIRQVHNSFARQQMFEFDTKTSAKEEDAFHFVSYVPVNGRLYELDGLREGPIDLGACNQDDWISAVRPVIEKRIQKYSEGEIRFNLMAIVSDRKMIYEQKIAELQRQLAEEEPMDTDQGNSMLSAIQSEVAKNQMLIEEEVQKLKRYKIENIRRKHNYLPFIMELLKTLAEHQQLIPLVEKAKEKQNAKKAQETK
Outline: as §1

USP10 = USP10 (UniProt Q14694)
Chain of USP10 (Q14694 whole entry): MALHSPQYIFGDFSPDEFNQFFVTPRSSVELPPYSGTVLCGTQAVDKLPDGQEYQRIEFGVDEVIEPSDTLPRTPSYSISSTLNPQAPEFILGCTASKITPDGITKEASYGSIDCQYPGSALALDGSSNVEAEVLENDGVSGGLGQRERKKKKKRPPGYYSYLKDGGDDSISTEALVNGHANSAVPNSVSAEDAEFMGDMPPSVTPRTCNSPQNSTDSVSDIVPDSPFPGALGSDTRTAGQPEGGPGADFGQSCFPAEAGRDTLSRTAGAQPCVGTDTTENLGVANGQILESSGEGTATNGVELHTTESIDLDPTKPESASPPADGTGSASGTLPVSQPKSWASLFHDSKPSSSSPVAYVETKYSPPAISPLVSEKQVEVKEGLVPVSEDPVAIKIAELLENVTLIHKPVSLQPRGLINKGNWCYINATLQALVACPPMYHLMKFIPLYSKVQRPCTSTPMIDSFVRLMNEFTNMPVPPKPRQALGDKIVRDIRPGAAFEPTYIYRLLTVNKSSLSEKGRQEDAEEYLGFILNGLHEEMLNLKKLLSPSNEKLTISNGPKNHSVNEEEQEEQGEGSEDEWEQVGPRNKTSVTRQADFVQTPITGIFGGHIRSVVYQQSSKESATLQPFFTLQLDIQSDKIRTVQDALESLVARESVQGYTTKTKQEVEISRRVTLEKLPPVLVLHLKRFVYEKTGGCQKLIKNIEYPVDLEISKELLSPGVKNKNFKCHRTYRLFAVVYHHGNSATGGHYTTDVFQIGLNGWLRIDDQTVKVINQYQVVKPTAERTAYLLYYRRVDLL
Outline: as §1

USP15 = target: T6, USP15 (UniProt Q9Y4E8)
T6 sequence (whole entry): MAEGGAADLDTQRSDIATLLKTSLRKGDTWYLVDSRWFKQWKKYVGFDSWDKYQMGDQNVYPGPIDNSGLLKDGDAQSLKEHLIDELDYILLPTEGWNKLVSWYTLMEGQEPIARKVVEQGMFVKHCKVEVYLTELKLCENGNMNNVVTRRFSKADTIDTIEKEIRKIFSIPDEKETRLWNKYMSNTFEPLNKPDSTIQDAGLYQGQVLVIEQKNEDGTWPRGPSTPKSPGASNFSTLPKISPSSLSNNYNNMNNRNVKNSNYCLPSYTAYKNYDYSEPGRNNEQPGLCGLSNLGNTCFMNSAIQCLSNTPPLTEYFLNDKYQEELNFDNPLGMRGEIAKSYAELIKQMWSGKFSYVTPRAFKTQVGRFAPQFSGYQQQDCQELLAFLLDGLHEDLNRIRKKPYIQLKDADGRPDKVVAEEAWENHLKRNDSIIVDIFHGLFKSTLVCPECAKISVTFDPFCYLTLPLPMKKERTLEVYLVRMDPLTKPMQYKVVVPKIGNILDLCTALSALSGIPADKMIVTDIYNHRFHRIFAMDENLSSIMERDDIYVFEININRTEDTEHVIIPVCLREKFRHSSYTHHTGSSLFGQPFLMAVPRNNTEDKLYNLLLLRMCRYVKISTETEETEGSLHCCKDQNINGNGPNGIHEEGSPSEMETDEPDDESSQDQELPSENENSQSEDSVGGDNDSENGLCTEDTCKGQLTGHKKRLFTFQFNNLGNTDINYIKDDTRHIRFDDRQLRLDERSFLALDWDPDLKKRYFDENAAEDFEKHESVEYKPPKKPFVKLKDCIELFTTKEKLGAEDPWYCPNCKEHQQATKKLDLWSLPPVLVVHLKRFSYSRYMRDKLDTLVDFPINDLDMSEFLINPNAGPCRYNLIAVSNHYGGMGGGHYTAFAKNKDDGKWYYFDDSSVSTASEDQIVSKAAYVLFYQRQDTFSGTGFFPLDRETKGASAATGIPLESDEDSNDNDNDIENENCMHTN
Outline: as §1

USP16 = USP16 (UniProt Q9Y5T5)
Chain of USP16 (Q9Y5T5 whole entry, looked up): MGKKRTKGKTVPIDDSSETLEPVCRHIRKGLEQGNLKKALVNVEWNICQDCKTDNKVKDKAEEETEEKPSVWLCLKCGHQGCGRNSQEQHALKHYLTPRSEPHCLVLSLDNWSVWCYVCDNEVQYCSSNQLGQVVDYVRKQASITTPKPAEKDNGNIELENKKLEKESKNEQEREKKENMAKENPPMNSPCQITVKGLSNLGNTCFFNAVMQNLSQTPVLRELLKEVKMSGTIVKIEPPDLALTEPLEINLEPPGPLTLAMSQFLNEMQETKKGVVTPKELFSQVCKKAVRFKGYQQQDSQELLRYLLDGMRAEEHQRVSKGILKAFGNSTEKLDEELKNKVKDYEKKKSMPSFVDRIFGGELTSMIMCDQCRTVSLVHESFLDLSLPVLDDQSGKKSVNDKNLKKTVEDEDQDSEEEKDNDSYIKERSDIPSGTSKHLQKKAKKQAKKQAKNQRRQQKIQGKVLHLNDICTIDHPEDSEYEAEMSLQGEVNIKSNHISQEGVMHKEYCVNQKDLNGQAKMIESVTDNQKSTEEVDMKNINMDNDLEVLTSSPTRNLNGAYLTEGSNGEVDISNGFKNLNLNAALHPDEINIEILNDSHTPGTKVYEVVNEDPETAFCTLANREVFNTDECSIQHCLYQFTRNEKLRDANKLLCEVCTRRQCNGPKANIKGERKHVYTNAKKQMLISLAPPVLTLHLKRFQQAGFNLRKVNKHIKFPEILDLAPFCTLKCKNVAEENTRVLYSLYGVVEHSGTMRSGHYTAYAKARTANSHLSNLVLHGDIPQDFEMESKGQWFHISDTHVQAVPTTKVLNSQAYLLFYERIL
Outline: as §1

Measured: log2 ratio of Biotin-Ahx-Ub-VS probe labelling

O=C(CCl)N1CCC(OCc2ccccc2F)CC1
active: UCHL1 -1.13
inactive: OTUD6B 0.102 | OTUD7B -0.198 | PRPF8 0.14 | PSMD7 0.0473 | UCHL3 0.341 | UCHL5 -0.00457 | USP10 -0.192 | USP15 -0.104 | USP16 -0.184
